Bioassay records (PubChem BioAssay)
IL1B secr inh: inflammasome signaling inhibition, IL-1 beta readout; activity change, % at 57.5 µM; THP-1 LPS/ATP IL-1B secretion, AlphaLISA, 16 h; active compounds read low; actives 4.7% (n = 360,000); AID 743279; in the data active = activity change below about -50%; inconclusive = mostly about -30% to -49%
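THP-1 cells pretreated 1 hr with compounds (up to 57.5 uM final), then stimulated with LPS (250 ng/mL final) plus ATP (1.25 mM final); secreted IL-1B measured by AlphaLISA after 16 hr, decreased signal indicating inhibition.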
HT1080NT lethal: kills 2HG-producing HT-1080-NT fibrosarcoma cells | actives 1.6% (n = 360,000) | HT-1080-NT fibrosarcoma viability, CellTiter-Glo ATP luminescence, 48 h | Potency, µM (highest dose often 46.1 µM), without a hit: at the top dose activity, negative = less viability, hits mostly cytotoxic;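 note: NT is the 2HG producing partner of a matched IDH1 knockdown line; potency is the fitted concentration of half-maximal effect; 0% = DMSO-treated cells and -100% = media-only wells without cells; nearly all actives have a fitted effect of over 55% in size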
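HT-1080-NT; 750 cells/well; 5% FBS RPMI; 48 h compound, 37 degrees C; CellTiter-Glo luminescence; curve fitting and curve-class assignment.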
DT40 TDP1 CPT: growth inhibition of DT40 Tdp1-/-;hTDP1 cells with camptothecin (screen for TDP1 inhibitors); chicken DT40 Tdp1-/-;hTDP1 cells + 20 nM CPT, ATP luminescence, 48 h; Potency, µM (top dose mostly 46.2 µM), for the others: top-dose activity change, negative = growth inhibition, actives largely listed as inhibitors; actives 12% (n = 420,000); AID 686979; note: potency is the fitted concentration of half-maximal effect; nearly all actives have a fitted effect of over 55% in size
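Chicken DT40 Tdp1-/- cells complemented with human TDP1, 400 cells/well, exposed to compounds plus 20 nM camptothecin for at least 48 h at 37 C; viability read as ATP content by CellTiter-Glo luminescence.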
HT1080 IDH1KD tx: toxicity to HT-1080 IDH1 knockdown cells (counter line) | HT-1080 IDH1 knockdown viability, ATP luminescence, 48 h | Potency, µM (highest dose often 46.1 µM), without a hit: at the highest dose activity, negative = toxicity, most hits filed as cytotoxic | actives 2% (n = 360,000);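 note: potency is the fitted concentration of half-maximal effect; 0% = DMSO wells and -100% = cell-free medium wells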
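Using the IDH1-knockdown HT-1080 line run in the same batch and compound series as the NT line, viability after 48 h at 37 °C was determined by CellTiter-Glo luminescence and expressed as % activity.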
TDP1 cell noCPT: qHTS for Inhibitors of human tyrosyl-DNA phosphodiesterase 1 (TDP1): qHTS in cells in absence of CPT; AID 686978, 2013; actives 15% (n = 420,000); DT40 Tdp1-/- hTDP1 cells, no CPT, ATP luminescence, 48 h; Potency, µM (titrated, usually from 46.2 µM), without a hit: top-dose activity change, negative = growth inhibition, hits mostly inhibitors; note: potency is the fitted concentration of half-maximal effect; nearly all actives have a fitted effect of over 55% in size
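Luminescent ATP content (CellTiter-Glo) served as the growth readout. Knockout chicken DT40 cells expressing human TDP1 were exposed to compounds without camptothecin for a minimum 48 hr at 37 °C.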
Starred values were filed as active, the others as inactive; ? = inconclusive; . = not tested or not shown; [ ] = dose if it differs, or a comment. Most compounds without a hit are left out; they make up all but 19% or so of the library. Unless noted, calls come from the whole dose curve; as a rule, active = well fitted curve in the direction sought with a large enough effect; inconclusive = small, poorly fitted or top-dose-only effect, or another doubt; inactive = no such curve, though single readings can be large; an effect the other way counts as inactive or inconclusive. Unless noted, % is set by controls: 0 for no effect and ±100 for the full control effect.

SMILES | IL1B secr inh | HT1080NT lethal | DT40 TDP1 CPT | HT1080 IDH1KD tx | TDP1 cell noCPT
CCOc1ccc(NC(=O)c2ccco2)c([N+](=O)[O-])c1 | -6.8 | -19.5% | ? | ? | ?
O=C(Nc1ccc(Cl)cn1)c1ccc([N+](=O)[O-])o1 | -225.6* | 23.1µM* | 2.31µM* | 20.6µM* | 14.6µM*
COc1ccc(CNC(=O)CN(Cc2ccccc2)S(=O)(=O)c2ccc(Cl)cc2)cc1 | -16.4 | -1.3%[9.24 µM] | ? | -26.4% | 18.4µM*
Cn1c(=O)c(CCc2ccccc2)nc2cncnc21 | . | . | 4.8% | . | ?
CC(C)(C)c1ccc(OCCn2cc(C(=O)c3ccco3)c3ccccc32)cc1 | . | . | ? | . | 23.1µM*
O=C1C2=C(Nc3ccccc3SC2c2c(F)cccc2Cl)c2ccccc21 (stereo not drawn) | . | . | 14.6µM* | . | ?
c1ccc(Cn2ccc(-c3cnc(-c4ccccc4)s3)n2)cc1 | -6.6 | -10.1% | ? | -12.7% | 18.4µM*
C[C@@H]1CCCCO[C@H](CN(C)C(=O)NC2CCCCC2)[C@@H](C)CN([C@H](C)CO)C(=O)c2cc(NC(=O)c3ccccc3)ccc2O1 | ? | 7.3% | ? | 8.4% | 20.6µM*
Cn1nc(-c2ccc(C(=O)NCC3CCCO3)cc2)c2ccccc2c1=O (stereo not drawn) | 29.7 | -0.8% | ? | -0.9% | ?
COc1cccc(NC(=O)Cn2c(=O)n(Cc3ccc(F)cc3)c(=O)c3sc4ccccc4c32)c1 | . | . | ? | . | -17.8%
C[C@H](N)C(=O)N[C@@H](C)P(=O)(O)O | . | . | -1.9% | . | -9.9%
CC1=C(C(=O)OC(C)C)C2(O)C(=O)c3ccccc3C2(O)N1 (stereo not drawn) | -13.3 | -4.1% | -29.9% | -0.8% | -24.2%
CC(C)CC(=O)N1CCN(C(=O)c2ccco2)CC1 | 0.0 | 12.6% | 23.8% | 14.2% | -17.1%
CC(C)NC(=O)Nc1cccc2c1O[C@H](CN(C)S(C)(=O)=O)[C@@H](C)CN([C@H](C)CO)C2=O | 20.2 | 3.3% | 10.0% | 8.6% | 1.6%
C=CCN(c1ccccc1)S(=O)(=O)c1cccc(C(=O)NCC(c2cccs2)N2CCOCC2)c1 (stereo not drawn) | 0.2 | 2.3% | 13µM* | -6.7% | 7.31µM*
Cc1ccccc1C(=O)N1CCN(CCNC(=O)C(=O)Nc2ccc(Br)cc2)CC1 | 0.0 | -0.2% | 14.6µM* | -2.7% | ?
C[C@H](CO)N1C[C@H](C)[C@@H](CN(C)C(=O)Nc2ccc(C(F)(F)F)cc2)Oc2c(NC(=O)Nc3ccc(C(F)(F)F)cc3)cccc2C1=O | -7.2 | ? | 9.2µM* | ? | 7.31µM*
Cc1ccc(-n2nc3c(c2NC(=O)C(C)C)CS(=O)(=O)C3)cc1 | 19.2 | 2.0% | 3.9% | 3.5% | 3.2%
Cc1cc(C(=O)Nc2ccccc2)oc(=O)c1 | -13.9 | 4.7% | ? | 2.3% | ?
CCN(c1ccccc1)S(=O)(=O)c1ccc(F)c(C(=O)O)c1 | 14.4 | 1.1% | -9.5% | 17.4% | -11.2%
NC(=S)N=Nc1ccc(NN=C(N)N)cc1 | -23.2 | ? | 1.3µM* | ? | 1.46µM*
C#CCN(C[C@@H]1[C@@H](OC(=O)NCc2ccco2)[C@@H](OC(=O)NCc2ccco2)CN(C(=O)OC(C)C)N1C(=O)OC(C)C)S(=O)(=O)c1ccc(C)cc1 | -98.3* | -14.3% | 14.6µM* | -5.1% | 9.2µM*
CCc1[nH]c(C(=O)O)c(C)c1C(=O)OC | -12.4 | 7.8% | -1.6% | -1.7% | 0.0%
COc1ncc2nc(-c3cccs3)c(=O)n(Cc3ccc(F)cc3)c2n1 | . | . | -17.7% | . | -5.5%
COc1cccc(C(C)(O)c2nc(-c3cccc(C(C)C)c3)cs2)c1 (stereo not drawn) | -82.5* | ? | ? | ? | 23.1µM*
SMILES | IL1B secr inh | HT1080NT lethal | DT40 TDP1 CPT | HT1080 IDH1KD tx | TDP1 cell noCPT
O=C(CSc1nnc2scc(-c3ccccc3)n12)Nc1nsc(-c2ccccc2)n1 | ? | 3.9%[9.24 µM] | 14.6µM* | ? | 23.1µM*
CC[C@]12c3[nH]c4cc(CCC(=O)N(C)C)ccc4c3CCN1C(=O)[C@@H](CC(=O)NCCC1=CCCCC1)C[C@@H]2C(=O)N1CCN(C(=O)C2CC2)CC1 | ? | -0.3% | ? | 4.3% | ?
Cc1csc(N2CCCC2c2nc3cc(C(F)(F)F)ccc3n2CCOCCO)n1 (stereo not drawn) | -14.5 | -0.3% | 9.2µM* | -26.0% | ?
Cn1nc(-c2ccccc2)nc1-c1ccccc1 | 24.0 | -4.1% | ? | -3.5% | -27.4%
Cc1ccc2c(c1)N(S(=O)(=O)c1cc(-c3onc(C)c3C)ccc1C)CCO2 | ? | ? | 23.1µM* | ? | 9.2µM*
Cc1nnc2nc(-c3ccccc3)nc(-c3ccccc3)n12 | -7.7 | 22.0% | ? | 13.7% | 14.6µM*
